Data as given in PubChem BioAssay.
Values joined by “and” are separate entries in the source; they are usually repeats but may differ in a detail not shown here. Equal entries are not always repeated. Active and inactive are the calls of the source.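 Rule for the calls: active = compounds whose cell count with miR-34 switched on is under 0.7 times the count with it off; inactive = the rest.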

Assay: sensitizers of A549 cells to miR-34 induction, primary screen, imaging, A549 dox-inducible miR-34, nuclei and caspase counts (AID 1347080); note: test concentration not given here
Conditions: A549 miR-34 inducible, Hoechst nuclei count, 48 h
[1] = stronger effect = lower value, cell number ratio, induced over uninduced
[2] = measured here: relative caspase fold change +Dox/-Dox
[3] = measured here: total cells with miR-34 induction, stronger effect = lower value
[4] = measured here: total cells without miR-34 induction

Structure (SMILES) | fold change [1] | fold change [2] | cell count [3] | cell count [4]
CCCC/C=C/C=C/C=C\CCCCCCCC(=O)OC | 0.701 (inactive) | 0.864 | 3920 | 5590
O=C(O)CCC/C=C\CC1C(=O)C[C@@H](O)[C@@H]1/C=C/[C@@H](O)COc1ccccc1 (some centres not stated) | 0.868 (inactive) | 1.75 | 5400 | 6220
COc1cc([C@@H]2OC[C@@H](c3cc(OC)c(OC)c(OC)c3)O2)cc(OC)c1OC | 0.96 (inactive) | 0.869 | 5040 | 5250
Cn1c([N+](=O)[O-])cc[n+]1C | 0.892 (inactive) | 0.659 | 8620 | 9670
O=C(O)COc1ccc(C(=O)c2cccs2)c(Cl)c1Cl | 0.964 (inactive) | 0.701 | 5800 | 6010
CCCCCCCOC(=O)Cc1c(C)n(C(=O)c2ccc(Cl)cc2)c2ccc(OC)cc12 | 0.949 (inactive) | 0.801 | 6160 | 6490
CCN(CC)C(=O)CCC/C=C\C[C@@H]1[C@@H](/C=C/[C@@H](O)CCc2ccccc2)[C@H](O)C[C@@H]1O | 0.995 (inactive) | 1.45 | 5990 | 6020
CN(C)c1ccc(C(=O)NCCCCCC(=O)NO)cc1 | 0.991 (inactive) | 1.29 | 5550 | 5600
O=P(O)(O)OC1[C@@H](O)[C@H](O)C(O)[C@H](O)[C@@H]1O (some centres not stated) | 0.924 (inactive) | 0.602 | 5550 | 6010
COc1c(O)c2c(=O)cc(OC)c3c4c(OC)cc(=O)c5c(O)c(OC)c(C[C@@H](C)OC(=O)c6ccccc6)c(c(c1C[C@@H](C)OC(=O)Oc1ccc(O)cc1)c23)c54 | 0.961 (inactive) | 0.723 | 2210 | 2300
C[C@]12CC[C@@H]3c4cc(O)c(O)cc4CC[C@H]3[C@@H]1CC[C@@H]2O | 0.847 (inactive) | 2.78 | 5010 | 5920
O=C(NCc1ccncc1)C12CC3CC(C1)CC(c1ccc(Cl)cc1)(C3)C2 | 0.915 (inactive) | 1.12 | 4010 | 4380
CCCCC/C=C\C/C=C\C/C=C\C/C=C\CCCC(=O)OCC(O)CO (configuration not stated) | 0.924 (inactive) | 0.738 | 4970 | 5380
CO[C@H]1CC(O[C@@H]2/C(C)=C/C[C@@H]3C[C@@H](C[C@]4(C=C[C@H](C)[C@@H](C5CCCCC5)O4)O3)OC(=O)[C@@H]3C=C(C)[C@@H](O)[C@H]4OC/C(=C\C=C\[C@@H]2C)[C@]43O)O[C@@H](C)C1O[C@H]1C[C@H](OC)[C@@H](O)[C@H](C)O1 (some centres not stated) | 0.703 (inactive) | 1.24 | 405 | 576
O=P(O)(O)O[C@@H]1[C@H](O)[C@H](O)[C@@H](OP(=O)(O)O)[C@H](OP(=O)(O)O)[C@H]1O | 0.931 (inactive) | 0.377 | 5940 | 6380
C#CCCC[C@@H](O)CCCCCCCCCCC(=O)O | 0.902 (inactive) | 1.14 | 5310 | 5890
CCCCC(C)(C)[C@H](O)/C=C/[C@H]1CCC(=O)[C@@H]1C/C=C\CCCC(=O)O | 0.973 (inactive) | 1.01 | 6270 | 6450
CC#CCC(C)[C@@H](O)/C=C/[C@@H]1[C@H]2C/C(=C\CCCC(=O)O)C[C@H]2C[C@H]1O (some centres not stated) | 0.903 (inactive) | 1.4 | 4970 | 5500
OCCC/C=C/c1ccccc1 | 0.953 (inactive) | 1.17 | 5920 | 6210
O=C1OC[C@@H](Cc2cccc(O)c2)[C@@H]1Cc1cccc(O)c1 | 0.923 (inactive) | 1.92 | 5590 | 6060
CCCCCCCCCCCCCCC(=O)N[C@H]1CCOC1=O | 0.982 (inactive) | 1.59 | 5560 | 5660
CCCCC(C)(C)[C@H](O)/C=C/[C@@H]1[C@@H](C/C=C\CCCC(=O)O)[C@@H](O)C[C@H]1O | 0.98 (inactive) | 1.24 | 5690 | 5800

Structure (SMILES) | fold change [1] | fold change [2] | cell count [3] | cell count [4]
O=C1OC2(c3ccc(O)cc3Oc3cc(OS(=O)(=O)c4c(F)c(F)c(F)c(F)c4F)ccc32)c2ccccc21 (configuration not stated) | 1.09 (inactive) | 0.755 | 6600 | 6070
CCCCCC#CCC#CCC#CCCCCCCC(=O)O | 0.97 (inactive) | 0.33 | 5730 | 5910
CCCCCCCCCCCCCCCC(=O)OC[C@H](COP(=O)([O-])OCC[N+](C)(C)C)OC(=O)CCCCCCCC(=O)O | 0.924 (inactive) | 0.678 | 5760 | 6240
CCCCC(C)(C)[C@H](O)/C=C/[C@H]1[C@H](O)CC(=O)[C@@H]1CC(=O)CCCCC(=O)O | 0.919 (inactive) | 1.32 | 5680 | 6180
CC(Sc1nc2ccccc2[nH]1)C(=O)N/N=C/c1cc(Br)ccc1O (configuration not stated) | 1.01 (inactive) | 1.43 | 6060 | 6010
CCCCCC(=O)/C=C/C=O | 1.01 (inactive) | 1.61 | 5770 | 5720
CCCCCCCCCCCCCCCCCCCC(=O)NCCO | 1.07 (inactive) | 0.773 | 6530 | 6100
CC(=O)c1ncc([C@@H](O)[C@H](O)[C@H](O)CO)[nH]1 | 0.931 (inactive) | 2.05 | 5900 | 6330
CN(C)CCCCCCOc1ccc(-n2ccnc2)cc1 | 1.01 (inactive) | 0.915 and 0.806 | 5270 and 6380 | 5240 and 6330
CCCCC/C=C\C=C\C(O)CCCCCCCC(=O)OC[C@@H](COC(=O)CCCCCCC/C=C\C=C\C(O)CCCCC)OC(=O)CCCCCCC/C=C\C=C\C(O)CCCCC (some centres not stated) | 1.03 (inactive) | 1.09 | 5890 | 5740
CCCCCCCCCCCCCCCCCC(=O)OCC | 0.95 (inactive) | 2.18 | 5760 | 6060
CCCCC[C@](C)(O)/C=C/[C@H]1C(=O)C[C@H](O)[C@@H]1C/C=C\CCCC(=O)O | 1.01 (inactive) | 0.91 | 5200 | 5160
O=C(O)CCCCCC[C@H]1C(=O)C[C@@H](O)[C@@H]1/C=C/[C@@H](O)Cc1ccccc1 | 1.03 (inactive) | 1.38 | 5710 | 5540
CCC(C)(C)C(=O)C(=O)N1CCCC[C@H]1C(=O)O[C@H](CCc1ccc(OC)c(OC)c1)c1cccc(N)c1 | 0.702 (inactive) | 0.49 | 4270 | 6080
COc1ccc(-c2nc3cc(F)ccc3s2)cc1OC | 0.915 (inactive) | 0.244 | 4920 | 5370
CCCCCCCCCCCCCCCC(=O)OC[C@H](COP(=O)([O-])OCC[N+](C)(C)C)OC(=O)CCCCCCCC(=O)/C=C/C(=O)O | 0.943 (inactive) | 0.858 | 5750 | 6100
CCCCCCCC/C=C\CCCCCCCC(=O)OCC(O)COP(=O)(O)O (configuration not stated) | 1.12 (inactive) | 0.696 | 5760 | 5140
CCCCCCCCCCCCCCCCOC[C@H](COP(=O)([O-])OCC[N+](C)(C)C)SC(C)=O | 0.92 (inactive) | 0.945 | 4720 | 5130
CCCCC/C=C\C/C=C\CCCCCCCC(=O)OCC | 0.908 (inactive) | 0.749 | 4750 | 5230
O=C(O)CCCCCCCCCCCNC(=O)NC1CCCCC1 | 0.963 (inactive) | 0.896 | 5580 | 5790
O=C(O)CCC/C=C/C[C@@H]1[C@@H](CC[C@@H](O)CCc2ccccc2)[C@H](O)C[C@@H]1O | 0.961 (inactive) | 1.3 | 5820 | 6060
